Structures are written as SMILES. Activity calls are given as the source filed them. Calls come from the whole dose curve; as a rule, active = well fitted curve in the direction sought with a large enough effect; inconclusive = small, poorly fitted or top-dose-only effect, or another doubt; inactive = no such curve, though single readings can be large or run the other way.

A short description of the experiment: Quantitative high throughput screen to test cell viability of anti-malarial compounds targeting the delayed death phenotype. Particulars: HepG2 viability, CellTiter-Glo luminescence, 48 h. The source says: NIH Molecular Libraries Probe Production Network [MLPCN] NIH Chemical Genomics Center [NCGC] MLPCN Grant: R21 NS059500 Assay Provider: David Fidock and Eric Ekland, Columbia University The goal of this screen is to measuer the cytoxoxicity (against HepG2 cell line) of a set of anti-malarial compounds that target the delayed death pheonotype, by inhibiting the development of the apicoplast in the malarial parasite Plasmodium falciparum (described below) The biochemical processes that make this organelle essential for erythrocytic stage parasites are not well understood. However, antibiotics, such as azithromycin and tetracycline, which target the apicoplast translational machinery, have a potent antimalarial effect. […] We have developed a cell-based assay that measures parasite growth based on the expression of an integrated copy of a firefly luciferase reporter. To detect small molecules that cause this 'delayed death' phenotype, erythrocytes infected with the luciferase-expressing parasites were incubated with compounds for either one or two generations, corresponding to 48 and 96 hours, respectively. Compounds that inhibit parasite growth in the second generation, but not the first, should be enriched in antimalarials that target the apicoplast. Growth inhibition is detected by a decrease in luciferase activity
Cells were plated at a density of 2000 cells/well/5uL in 1536 well white tissue culture plate with culture medium. Triplicate plates were prepared. Plates were incubated at 37C, 5% CO2 for 5 hours and then 23nL of compounds and positive control were transferred to the assay plates. Tetraoctylammonium bromide was added as a positive control. Plates were then incubated at 37C, 5% CO2 for 48 hours. 5 uL of CellTitler-Glo buffer was added to each well and then incubated for 30 min at room temperature. Luminescence was measured using ViewLux (1 second, slow, 2X).
Turning to `CCCCN(CCCNC(=O)c1ccc(CS(=O)(=O)c2ccc(OC)cc2)o1)Cc1ccccc1`, the max response is -1.11% (inactive).
Regarding `CCOc1ccc(NC(=O)C[n+]2ccc(N(C)C)cc2)cc1`, the max response is 8.12% (inactive).
Then `CCCc1cc(=O)oc2cc(OC(C)C(=O)NCc3ccccn3)c(Cl)cc12` (stereo not given), with 11.2% (inactive); and `CN(C)c1ccc(CN(C(=O)c2ccccc2Br)C2CCS(=O)(=O)C2)cc1` (stereo not given), with 14.8% (inactive).
Turning to `O=C(Nc1ccccc1N1CCOCC1)c1cccc(S(=O)(=O)N2CCOCC2)c1`, the max response was 0.827% (inactive).
On to `CCCCN(CCCNC(=O)C1CCN(C(=O)c2cc3sccc3n2C)CC1)Cc1ccccc1`, for which the max response is 0.234% (inactive).
Regarding `CCCc1c(CC)c(=N)c2ccccc2n1C`, the max response is 13.6% (inactive).
Then `CCC(=O)OC1C(N(C)C)CC(C)O[C@H]1O[C@H]1[C@H](C)[C@@H](O[C@H]2CC(OC)[C@@H](O)C(C)O2)[C@H](C)C(=O)O[C@@H](CC)[C@](C)(O)[C@@H](O)[C@H](C)C(=O)[C@@H](C)C[C@]1(C)O` (stereo not given in full), with 10.5% (inactive); and `Cc1ccc(CN2CCC(n3nccc3NC(=O)c3ccccc3C)CC2)o1`, with 13.2% (inactive).
In the case of `CCOc1ccc(S(=O)(=O)Nc2cc(S(=O)(=O)N(CC)CC)ccc2N2CCCC2)cc1`, the max response is -26.9% (inactive).
With `Cc1ccc(S(=O)(=O)Nc2ccc(C(=O)Nc3ccncc3)cc2)cc1` the figure was 5.11% (inactive); with `O=C(CSc1ccc(-c2cccnc2)nn1)Nc1ccccc1C(F)(F)F`, 0.59% (inactive); with `CCN(CC)C(=O)COc1coc(CN2CCN(c3cccc(Cl)c3)CC2)cc1=O`, 3.88% (inactive).
In the case of `CN(C)S(=O)(=O)c1cc(NC(=O)C2=COCCO2)ccc1Cl`, the max response was 13.5% (inactive).
As for `CCc1nc(SCC(=O)Nc2ccc(N(C)C)cc2)n[nH]1`, the max response is 1.4% (inactive).
Then `N#Cc1cccc(NC(=O)Cn2c3[n+](c4ccc(C(F)(F)F)cc42)CCCCC3)c1`, with 14.7% (inactive).
In the case of `COc1ccc(NC(=S)N2CCC(Cc3ccccc3)CC2)cc1OC`, the max response was 0.57% (inactive).
Then `Clc1ccc(-c2c[n+](Cc3ccc(Cl)cc3Cl)c3n2CCCCC3)cc1`, with -16.1% (inactive); and `Cc1ccc(-n2c(-c3ccc(Cl)cc3)c[n+]3c2CCC3)cc1`, with -10.3% (inactive).
With `COc1cccc(CN2CCN(c3nc4nonc4nc3N3CCCCC3)CC2=O)c1` the figure was 15.7% (inactive); with `COc1ccc(CNC(=O)C2CCC(CNS(=O)(=O)c3cccc4cccnc34)CC2)cc1` (stereo not given), 4.48% (inactive); with `CO[C@@H]1[C@@H](OC2OC(C)C(OC3CC(C)(O)C(OC(=O)CC(C)C)C(C)O3)C(N(C)C)C2O)[C@@H](CC=O)C[C@@H](C)C(=O)/C=C\C2O[C@H]2C[C@@H](C)OC(=O)C[C@H]1OC(C)=O` (stereo not given in full), 14.6% (inactive).
Turning to `COc1ccc(Nc2nnc(-c3ccc(C)cc3)c3ccccc23)cc1C(=O)N1CCCCC1`, the max response is -6.06% (inactive).
Turning to `COc1ccc(C(=O)N2CCN(S(=O)(=O)c3ccc(C)cc3C)CC2)cc1OC`, the max response was -11.6% (inactive).
Then `O=C(c1ccc([N+](=O)[O-])cc1)n1nc(-c2ccccc2)nc1NCc1ccc(F)cc1`, with 17.5% (inactive).
On to `CCOC(=O)c1ccc2c(c1)n(CC)c(/C=C/N(C)c1ccccc1)[n+]2CC`, for which the max response was -1.94% (inactive).
Then `O=C(CNC(=O)C1CCCCC1)OC(C(=O)c1ccccc1)c1ccccc1` (stereo not given), with 20.4% (inactive); and `Cc1sc2nc[nH]c(=O)c2c1-c1ccc(Cl)cc1`, with 3.87% (inactive); and `CC(=O)NC[C@@H]1CN(c2ccc(N3CCOCC3)c(F)c2)C(=O)O1`, with 12.4% (inactive).
`Cc1c(F)c(N2CCNC(C)C2)cc2c1c(=O)c(C(=O)O)cn2C1CC1` (stereo not given): the max response was 12.4% (inactive).
For the compound `COCCNC(=O)c1cccc(OC2CCN(Cc3cccc(SC)c3)CC2)c1`, the max response is -0.53% (inactive).
With `O=C(NCc1cccnc1)c1ccc(NS(=O)(=O)c2ccccc2)cc1` the figure was -0.715% (inactive); with `COc1ccc(NC(=O)NC2CCCCCCC2)c(OC)c1`, -2.67% (inactive).
With `COc1ccc2c(ccc[n+]2CC(=O)c2ccccc2)c1` the figure was 5.11% (inactive).
Consider `Brc1cccc(OCCCCN2CCCCC2)c1`, for which the max response is -6.02% (inactive).
With `CC1=Nc2cc(C(=O)N3CCCC3)ccc2Sc2ccc(C)cc21` the figure was 5.45% (inactive); with `CCOc1ccc(C(=O)Nc2ccc(N3CCN(C)CC3)cc2)cc1`, 8.06% (inactive).
Then `CC(C)C(=O)NCCSc1c[nH]c2ccccc12`, with -11.2% (inactive); and `COc1ccccc1N1CCN(CCC(=O)Nc2ccc(F)cc2)CC1`, with 6.7% (inactive).
For `CCCCOc1ccc(N2C(N)=NC(N)=NC23CCCCC3)cc1`, the max response was -12% (inactive).

The record behind these values is PubChem BioAssay AID624206 (National Center for Advancing Translational Sciences (NCATS), 2012).
